This is an account of results in PubChem BioAssay (NCI).

Structures are written as SMILES. This is part of a sample that, as a whole, favours compounds with a hit. Of some 79,000 tested, about 15% had one in any assay. A number with no mark means an inactive call. The source made the active and inactive calls. Rule as the data show it: active = growth inhibition above about 70%; inactive = the rest.

Test [1] can be described thus: NCI Yeast Anticancer Drug Screen. Data for the rad50 strain (AID 155).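 Also: 0% = growth of vehicle-only cultures of the same strain.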 To be noted: S. cerevisiae rad50 strain growth inhibition; at 50.0 µM; hits give high values. The procedure, abridged: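 Readout: growth inhibition relative to vehicle-treated cultures. Compound exposure was carried out in a genetically defined yeast strain deficient in DNA damage repair.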
A short description of test [2]: NCI Yeast Anticancer Drug Screen. Data for the mec2-1 strain (AID 157). To be noted: S. cerevisiae mec2-1 strain, at 50.0 µM, hits give high values. The procedure, abridged: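 mec2-1 yeast strain, carrying an alteration in DNA damage repair or cell cycle control, was exposed to compounds; growth inhibition was measured relative to vehicle-treated controls.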
Test [3] can be described thus: NCI Yeast Anticancer Drug Screen. Data for the sgs1 mgt1 strain (AID 161).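 Also: 0% = growth of cultures given vehicle only.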 The conditions noted are these: S. cerevisiae sgs1 mgt1 strain, at 50.0 µM, hits give high values. The procedure, abridged: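 Percent growth inhibition was derived by comparing compound-exposed mutant yeast with vehicle-exposed cultures. The strain carries alterations in DNA damage repair.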

Test [4] in a line: NCI Yeast Anticancer Drug Screen. Data for the cln2 rad14 strain (AID 165).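 Also: 0% = growth equal to vehicle treated cultures.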 To be noted: S. cerevisiae cln2 rad14 strain, at 50.0 µM, hits give high values. The procedure, abridged: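 Yeast carrying cln2 and rad14 alterations (cell cycle control and DNA damage repair) were exposed to compounds. Growth inhibition was measured against vehicle-treated controls.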
Test [5] can be described thus: NCI Yeast Anticancer Drug Screen. Data for the bub3 strain (AID 167). The conditions noted are these: S. cerevisiae bub3 mutant strain, at 50.0 µM, hits give high values. In outline:
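Readout: yeast growth inhibition, expressed relative to vehicle-only wells. The test organism is a mutant strain from a panel with lesions in DNA repair or checkpoint genes.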

A short description of test [6]: NCI Yeast Anticancer Drug Screen. Data for the mlh1 rad18 strain (AID 175). The conditions noted are these: S. cerevisiae mlh1 rad18 strain growth inhibition; at 50.0 µM; hits give high values. In outline: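 Growth inhibition of the yeast strain was measured after compound exposure and expressed relative to vehicle-treated controls. The strain carries defined defects in DNA damage repair.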

With `CCOC(=O)C(=O)Nc1c(N(CC)CC)n2ccccc2nc1=O`, the growth inhibition was 5.75% in test [1]; -22.5% in test [2]; -4.15% in test [3]; 6.2% in test [4]; 2.6% in test [5]; 13.8% in test [6].

Regarding `O=C(O)CCc1ccncc1`, the growth inhibition is 2.25% in test [1]; 9% in test [2]; 12.8% in test [3]; -1.7% in test [4]; 7.1% in test [5]; -0.95% in test [6].

On to `CCn1c(C)nc([N+](=O)[O-])c1Sc1ncn[nH]1`, for which the growth inhibition in test [1] is 10.2%; in test [2] it was -10.3%; in test [3], 11.2%; in test [4], 5.1%; in test [5], -7.05%; in test [6], -59.7%.

`COc1ccccc1-c1cc(=O)c2c(C)cc(C)nc2[nH]1`: the growth inhibition in test [1] is -15.8%; in test [2], -16.1%; in test [3] it was -0.6%; in test [4], -20.3%; in test [5], 6.25%; in test [6], 1.65%.

Regarding `C/C(=C\c1ccc(Cl)cc1)C(C)(C)C(=O)O`, the growth inhibition in test [1] was 15.1%; in test [2], -23.2%; in test [3] it was -1.25%; in test [4] it was -6.95%; in test [5] it was 11%; in test [6], 19.6%.

Regarding `C#CCNC(=O)NCCCC(NC(C)=O)C(=O)NCc1ccccc1` (centres undefined), the growth inhibition in test [1] was 41%; in test [2], -12.2%; in test [3], -4.65%; in test [4], 32.1%; in test [5], -5.75%; in test [6], -8.15%.

For `CC1CCC(C(C)C)=C(C2CCCCC2)C1` (centres undefined), the growth inhibition in test [1] was -2.15%; in test [2] it was 1.65%; in test [3], -3.65%; in test [4], -7.05%; in test [5], -9.8%; in test [6], 6.65%.

For `CC(C)=CCC1=C(O)c2ccccc2C(=O)C1=O`, the growth inhibition was 16.6% in test [1]; 5.15% in test [2]; 14.2% in test [3]; 0.4% in test [4]; -4.25% in test [5]; 13.1% in test [6].

Take `O=C(O)CN1C(=O)c2ccc([N+](=O)[O-])cc2C1=O`: the growth inhibition is -3.65% in test [1]; -0.2% in test [2]; 2.3% in test [3]; -8.2% in test [4]; -16.5% in test [5]; 4.25% in test [6].

Take `CCN(Cc1cc(Cl)cc(C)c1O)Cc1c(O)ccc2ccccc12`: the growth inhibition in test [1] was 99.5% (active); in test [2], 99.2% (active); in test [3], 99.3% (active); in test [4], 99.3% (active); in test [5], 98.6% (active); in test [6] it was 99.7% (active).

As for `CC(c1ccccc1)n1cnc2c(N(CCO)CCO)ncnc21` (centres undefined), the growth inhibition in test [1] is 2.5%; in test [2] it was -1.6%; in test [3] it was 9.45%; in test [4], -4.05%; in test [5], 9.85%; in test [6] it was 11.7%.

In the case of `NC(N)=NC(N)=NCc1ccccc1`, the growth inhibition in test [1] is 5.45%; in test [2], -2.45%; in test [3] it was 4.3%; in test [4] it was 12.7%; in test [5], 1.85%; in test [6] it was 0.85%.

In the case of `CCCCN=CC(Cl)(Cl)C(=O)OCC`, the growth inhibition in test [1] is -13.2%; in test [2], -21.6%; in test [3], -8.35%; in test [4], 4.05%; in test [5], -10.9%; in test [6], -19.7%.

With `CN(C)CCC(=O)N1CCc2c([nH]c3ccccc23)C1c1cccnc1` (centres undefined), the growth inhibition in test [1] is -15.2%; in test [2], -34.6%; in test [3], -21.6%; in test [4], 6.55%; in test [5], 5.65%; in test [6] it was -40.5%.

Take `C=CCc1cc(Br)ccc1O`: the growth inhibition is 20.7% in test [1]; 5.9% in test [2]; -9.85% in test [3]; 11.1% in test [4]; -17.4% in test [5]; 33.5% in test [6].

In the case of `COc1c2ccoc2cc2oc(=O)ccc12`, the growth inhibition is 10% in test [1]; -7.1% in test [2]; 12.8% in test [3]; 14.3% in test [4]; 22.4% in test [5]; 20.4% in test [6].

Turning to `CC(=O)NCCSSCCCCS(=O)O`, the growth inhibition is -19.1% in test [1]; -20.1% in test [2]; 7.85% in test [3]; 11.3% in test [4]; 6.05% in test [5]; -5.35% in test [6].

Take `CC(=N/N(C)c1ccccc1)/C(C)=N/N(C)c1ccccc1`: the growth inhibition in test [1] is 19.1%; in test [2], 6.7%; in test [3] it was 3.7%; in test [4] it was 3.65%; in test [5], 4.35%; in test [6], 15.8%.

As for `CCCCNS(=O)(=O)c1n[nH]c(=O)[nH]c1=O`, the growth inhibition in test [1] was -27.1%; in test [2] it was -10.1%; in test [3], -37.9%; in test [4], -12.4%; in test [5], -38%; in test [6], -19.2%.
